KLF5 inh = kruppel-like factor 5 inhibition | actives 0.23% (n = 290,000) | inhibition, % at 5 µM | DLD-1 KLF5 promoter-luciferase reporter, luminescence;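 active = inhibition above a per-plate limit of that plate's mean compound inhibition plus 3 SD, cut at about 60% in these data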;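 note: 0% = DMSO wells and 100% = LY294002 at 200 µM; higher means less KLF5 promoter-driven luciferase light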
IEC-6 tox = kills IEC-6 intestinal cells in KLF5 counter-screen; inhibition, % at 5 µM; IEC-6 cytotoxicity, luminescence viability; actives 0.78% (n = 290,000); in the data active = inhibition above about 22%;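 note: 0% = plate median of test compound wells and 100% = cytotoxic reference compound wells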
BaF3 parental = reduces parental Ba/F3 cell viability, JAK2V617F counter-screen. inhibition, % at 5.6 µM. actives 1.1% (n = 220,000). AID 1486. CellTiter-Glo ATP luminescence;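 active = inhibition above a per-campaign cutoff, the mean inhibition of all tested compounds plus 3 SD, cut at about 27% in these data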;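 note: 0% = DMSO wells and 100% = JAK Inhibitor I control wells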
Ba/F3 V617F tox = lowers viability of Ba/F3 cells expressing EpoR and JAK2V617F | AID 1446 | inhibition, % at 5.6 µM | ATP luminescence | actives 1.1% (n = 220,000);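 active = inhibition above the campaign mean plus 3 SD over all tested compounds, cut at about 24% in these data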;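 note: cytokine-independent growth of Ba/F3 cells driven by EpoR plus mutant JAK2; 0% = DMSO-treated cells and 100% = JAK inhibitor I control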
aSyn 5UTR inh = 5' untranslated region of α-synuclein, MLPCN primary screen; inhibition, % (tested at 7.5 µM); alpha-synuclein 5'UTR reporter, inhibitor activity; actives 0.82% (n = 300,000); in the data active = inhibition above about 60%;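 note: H4 neuroglioblastoma cells stably carrying SNCA 5'UTR luciferase fusion; 0% = DMSO wells and 100% = positive control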
APP transl inh = APP translation inhibition | actives 0.82% (n = 190,000) | SH-SY5Y APP 5'UTR-luciferase reporter, luminescence | inhibition, % at 2 µM;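 active = inhibition above a set limit, derived from the sample mean plus 3 SD, cut at about 45% in these data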
Starred values were filed as active, the others as inactive. Only some compounds are listed: those with a hit (about 2.1% of all), similar ones and a draw of the others.

CCCn1c(/C=N/Nc2nc3ccccc3[nH]2)nc2ccccc21 was read as KLF5 inh -119, IEC-6 tox -7, BaF3 parental 3, Ba/F3 V617F tox -2 and APP transl inh 74*.
For Cc1cccc(NC(=O)C2(c3cccs3)CCOCC2)c1 the results were KLF5 inh 11, IEC-6 tox -4, BaF3 parental 4, Ba/F3 V617F tox 0, aSyn 5UTR inh 5 and APP transl inh 16.
COC(=O)Nc1nc2ccc(C(=O)c3ccc(F)cc3)cc2[nH]1 was read as KLF5 inh 17, IEC-6 tox 20, BaF3 parental 19, Ba/F3 V617F tox 51* and aSyn 5UTR inh 99*.
Screening O=[N+]([O-])c1ccc(Cl)cc1Sc1nc2ccccc2o1 returned KLF5 inh -32, IEC-6 tox 0, BaF3 parental -1, Ba/F3 V617F tox -4, aSyn 5UTR inh 69* and APP transl inh 14.
`COCCNc1nc2c(c(=O)n(C)c(=O)n2C)n1Cc1cccc(C)c1` gave KLF5 inh -10, IEC-6 tox 1, BaF3 parental 43*, Ba/F3 V617F tox 45*, aSyn 5UTR inh 15 and APP transl inh -3.
`CCCC(C)NC(=S)NC(=O)c1cc(S(=O)(=O)N2CCOCC2)ccc1C` (stereo unspecified) gave KLF5 inh 14, IEC-6 tox -3, BaF3 parental 4, Ba/F3 V617F tox -1, aSyn 5UTR inh 41 and APP transl inh -18.
COCCNC(=S)NC(=O)c1ccc(C(C)(C)C)cc1 was read as KLF5 inh -26, IEC-6 tox 4, BaF3 parental 11, Ba/F3 V617F tox 1, aSyn 5UTR inh -91 and APP transl inh -10.
CCN(C(=O)COC(=O)c1cc(-c2ccc3cc(OC)ccc3c2)nc2ccccc12)C1CCS(=O)(=O)C1 (stereo unspecified) was read as KLF5 inh -35, IEC-6 tox 15, BaF3 parental 2, Ba/F3 V617F tox 0, aSyn 5UTR inh 67* and APP transl inh -40.
Screening O=C(Nc1ccccc1N1CCOCC1)c1ccc([N+](=O)[O-])o1 returned KLF5 inh -10, IEC-6 tox 9 and aSyn 5UTR inh -45.
Screening O=C(CCC(=O)c1ccccc1)Nc1ccc(C(=O)O)cc1 returned KLF5 inh -14, IEC-6 tox 2 and aSyn 5UTR inh -5.
`CCN(CC)c1ccc(N=Cc2c(C)[nH]c3ccccc23)cc1` gave KLF5 inh -33, IEC-6 tox 1, BaF3 parental 8, Ba/F3 V617F tox 2, aSyn 5UTR inh 63* and APP transl inh 0.
CCC(C)c1ccc(NC(=O)C2CC3CCC2C3)cc1 (stereo unspecified) was read as aSyn 5UTR inh -99.
`O=C(Cc1ccc(Cl)cc1)Nc1cccc(C(=O)Nc2ccccc2C(=O)O)c1` gave KLF5 inh -20, IEC-6 tox -1 and aSyn 5UTR inh 13.
Screening c1cncc(CSc2ccc(-c3cccs3)nn2)c1 returned KLF5 inh -59, IEC-6 tox 11, BaF3 parental 46*, Ba/F3 V617F tox 6, aSyn 5UTR inh -110 and APP transl inh -50.
For O=c1c2ccccc2cnn1CCOc1ccccc1 the results were KLF5 inh 54, IEC-6 tox 2, BaF3 parental 8, Ba/F3 V617F tox 3, aSyn 5UTR inh 72* and APP transl inh -98.
For O=C(/C=C/Nc1ccc(Br)cc1F)c1ccccc1 the results were KLF5 inh -82, IEC-6 tox -2, BaF3 parental -1, Ba/F3 V617F tox 0, aSyn 5UTR inh 78* and APP transl inh -140.
`CNC(=O)COc1ccc(S(=O)(=O)Nc2ccc(OC)cc2)cc1` gave KLF5 inh -4, IEC-6 tox 5, BaF3 parental 90*, Ba/F3 V617F tox 1, aSyn 5UTR inh -22 and APP transl inh -42.
`Cn1c(N=Nc2ccccc2)nc2ccccc21` gave KLF5 inh -190, IEC-6 tox 38*, BaF3 parental 31*, Ba/F3 V617F tox 31*, aSyn 5UTR inh -19 and APP transl inh -180.
Screening CC1CCN(C(=O)Cn2nnc(-c3ccc([N+](=O)[O-])cc3)n2)CC1 returned KLF5 inh -28, IEC-6 tox -1 and aSyn 5UTR inh 2.
O=C(O)c1cccc(COc2ccc(CO)cc2Cl)c1 was read as aSyn 5UTR inh 105*.
`Oc1ccc(-c2cnc3ccccc3n2)cc1` gave aSyn 5UTR inh -72.
Screening CCCCCCCCCCOC(=O)Cn1c(COc2ccccc2)[n+](C)c2ccccc21 returned KLF5 inh -7, IEC-6 tox 5 and aSyn 5UTR inh 7.
Screening CC1=C([N+](=O)[O-])C(c2cccc(Br)c2)C2=C(N1)c1ccccc1C2=O (stereo unspecified) returned KLF5 inh 48, IEC-6 tox 77*, BaF3 parental 76*, Ba/F3 V617F tox 77*, aSyn 5UTR inh 90* and APP transl inh 86*.
For CCCNS(=O)(=O)c1ccc(CCC(=O)Nc2ccc3c(c2)OCCO3)cc1 the results were KLF5 inh -12, IEC-6 tox -2, BaF3 parental 3, Ba/F3 V617F tox -3, aSyn 5UTR inh -1 and APP transl inh 6.
`Cc1cc(C(=O)NCC23CC4CC(CC(C4)C2)C3)c(C)o1` gave KLF5 inh -10, IEC-6 tox 1, BaF3 parental 6, Ba/F3 V617F tox 1, aSyn 5UTR inh -3 and APP transl inh -12.
Screening Cc1ccc(S(=O)(=O)N2CCN(c3nccnc3C#N)CC2)cc1 returned KLF5 inh 9, IEC-6 tox 9, BaF3 parental 3, Ba/F3 V617F tox -1 and aSyn 5UTR inh -9.
Screening CC(=O)Nc1ccc(S(=O)(=O)N(Cc2ccccc2)C(C)C)cc1 returned KLF5 inh 15, IEC-6 tox -4, BaF3 parental 50*, Ba/F3 V617F tox 32*, aSyn 5UTR inh 1 and APP transl inh -3.
Screening Cc1c(-c2ccccc2)oc2c(C(=O)OCC(=O)Nc3ccc(C(N)=O)cc3)cccc2c1=O returned KLF5 inh -62, IEC-6 tox -1, BaF3 parental 8, Ba/F3 V617F tox 2, aSyn 5UTR inh 15 and APP transl inh -6.
COc1cccc(Sc2ccccc2/C=N/NC(N)=O)c1 was read as KLF5 inh 16, IEC-6 tox 7, BaF3 parental 7, Ba/F3 V617F tox 3, aSyn 5UTR inh 16 and APP transl inh 65*.
`NS(=O)(=O)c1ccc(NC(NC(=O)c2cccnc2)C(Cl)(Cl)Cl)cc1` (stereo unspecified) gave KLF5 inh -49, IEC-6 tox -8 and aSyn 5UTR inh -1.
`O=C(Nc1nc2c(F)cc(F)cc2s1)c1ccccn1` gave KLF5 inh -109, IEC-6 tox 13, BaF3 parental 6, Ba/F3 V617F tox -5, aSyn 5UTR inh 73* and APP transl inh -18.

Screening data: PubChem BioAssay, several laboratories
